Records with an inconclusive call do not appear. Entries that show only a call come without a potency. Calls of active or inactive are those of the source. Calls come from the whole dose curve; as a rule, active = well fitted cell-killing curve with a large enough effect in the repeat runs; inconclusive = weak or mixed curves; inactive = flat fitted curve, though single readings scatter.
Experiment: qHTS assay to identify small molecule antagonists of the estrogen related receptor (ERR) signaling pathway - cell viability counter screen (AID 1224818);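 note: viability measured after 17.5 h of compound exposure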
Details: ERR reporter cell line viability counter screen; series mostly up to 46.1 µM
Procedure, shortened: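 In the same ERR cell assay, compound-treated wells (17.5 h, 37 C) were multiplexed with a fluorogenic viability reagent, CellTiter-Fluor, read after 30 min to flag cytotoxic substances.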

SMILES	Potency
C[C@H](Cc1ccc2c(c1)OC(C(=O)O)(C(=O)O)O2)NC[C@H](O)c1cccc(Cl)c1	inactive
Cn1cnc(CCN)c1	inactive
CC(N)Cc1c[nH]c2ccc(O)cc12 (configuration not stated)	inactive
COC(=O)N1CCN(C(=O)Cc2ccc(Cl)c(Cl)c2)C(CN2CCCC2)C1 (configuration not stated)	inactive
COc1ccc2[nH]cc(CCN)c2c1	inactive
CC(=O)OCC1=C(C(=O)[O-])N2C(=O)[C@@H](NC(=O)CCC[C@@H](N)C(=O)[O-])[C@H]2SC1.[Zn+2]	inactive
CCOC(=O)c1ncn2c1[C@@H]1CCCN1C(=O)c1cc(OC)ccc1-2	inactive
CCCN1CCc2cc(O)cc3c2[C@H]1Cc1ccc(O)c(O)c1-3	inactive
C#CCOC(=O)C1=CCCN(C)C1	inactive
NCc1cc(=O)[nH]o1	inactive
O=c1ccc2[nH]cc(C3=CCNCC3)c2[nH]1	inactive
Oc1ccc2c3c1O[C@H]1c4[nH]c5ccccc5c4C[C@@]4(O)C(C2)N(CC2CC2)CCC314 (some centres not stated)	inactive
CNCCc1c[nH]c2ccc(O)cc12	inactive
C[C@H](N)Cc1cccc(C(F)(F)F)c1	inactive
O=C1CCCN1CC#CCN1CCCC1	inactive
Cc1sc2ccccc2c1CC1=NCCN1	inactive
NCC(CP(=O)(O)O)c1ccc(Cl)cc1 (configuration not stated)	inactive
O=C(O)[C@@H]1CCN1	inactive
CN1CCc2cccc(Cl)c2CC1	inactive
CC[C@@]1(O)C(=O)OCc2c1cc1n(c2=O)Cc2cc3ccccc3nc2-1	inactive
NC(CCP(=O)(O)O)C(=O)O (configuration not stated)	inactive
CC(C)[C@H]1CN[C@H](C(=O)O)[C@H]1CC(=O)O	inactive
